About 79,000 compounds went through this panel and 15% of them were active in at least one assay; those are over-represented in the sample as a whole. Unmarked numbers belong to inactive results. Active and inactive are the calls of the source. Cut-off read from the data, not from the text of the source: active = growth inhibition above about 70%; inactive = the rest.

Test [1] is described as follows: NCI Yeast Anticancer Drug Screen. Data for the rad50 strain (AID 155).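 Note: 0% = growth of vehicle-only cultures of the same strain.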 Conditions: S. cerevisiae rad50 strain growth inhibition; at 50.0 µM; hits give high values. An outline of the steps: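 Cells are treated with compound, grown, and their growth is then scored against vehicle-only cultures of the same repair-deficient yeast strain.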
Test [2] in a line: NCI Yeast Anticancer Drug Screen. Data for the mec2-1 strain (AID 157). Conditions: S. cerevisiae mec2-1 strain, at 50.0 µM, hits give high values. Put shortly: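 Cells of the genetically defined mec2-1 yeast strain are incubated with test compound. Inhibition of growth is calculated against vehicle-treated controls.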
Test [3] in a line: NCI Yeast Anticancer Drug Screen. Data for the sgs1 mgt1 strain (AID 161).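 Note: 0% = growth of cultures given vehicle only.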 Conditions: S. cerevisiae sgs1 mgt1 strain, at 50.0 µM, hits give high values. Put shortly:
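Inhibition of yeast growth, normalised to vehicle-treated controls, is reported for a strain bearing genetic alterations in DNA damage repair.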

Test [4] is described as follows: NCI Yeast Anticancer Drug Screen. Data for the cln2 rad14 strain (AID 165).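 Note: 0% = growth equal to vehicle treated cultures.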 The conditions noted are these: S. cerevisiae cln2 rad14 strain, at 50.0 µM, hits give high values. Put shortly: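 The screen exposed genetically defined yeast (cln2 rad14) to test compounds and scored growth inhibition relative to vehicle-treated controls.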
Test [5] is described as follows: NCI Yeast Anticancer Drug Screen. Data for the bub3 strain (AID 167). Conditions: S. cerevisiae bub3 mutant strain, at 50.0 µM, hits give high values. An outline of the steps: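 Part of a panel of yeast mutants defective in DNA damage repair or cell cycle regulation. Each strain is grown with compound, and inhibition is calculated relative to solvent-treated cultures.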

A short description of test [6]: NCI Yeast Anticancer Drug Screen. Data for the mlh1 rad18 strain (AID 175). Conditions: S. cerevisiae mlh1 rad18 strain growth inhibition; at 50.0 µM; hits give high values. Put shortly:
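Compound-treated yeast growth, normalised to vehicle controls. Strain bears defined DNA repair mutations.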

Take `Cc1ccc(S(=O)(=O)OC2CC(C(C)(C)C)CCC2c2ccccc2)cc1` (stereo unspecified): the growth inhibition is -29.1% in test [1]; -7% in test [2]; -48.9% in test [3]; -84.2% in test [4]; -5.15% in test [5]; 5.9% in test [6].
As for `COc1cc(O)c2c(c1)C(=O)C1=C(C2=O)[C@@H](C)OC(C)C1` (stereo partly specified), the growth inhibition in test [1] is -4.3%; in test [2], 10.2%; in test [3] it was 19.9%; in test [4], 11.1%; in test [5], 12.8%; in test [6], 19.8%.
For the compound `NC(C(=O)O)c1ccc(F)cc1` (stereo unspecified), the growth inhibition in test [1] is -9.1%; in test [2] it was -1.4%; in test [3], 28.7%; in test [4], -10%; in test [5], 2.4%; in test [6] it was 37.5%.
Consider `CC(=O)Nc1cc2c(cc1Cl)-c1cc(Cl)c(Cl)cc1C2=O`, for which the growth inhibition in test [1] was -18.1%; in test [2] it was -2.55%; in test [3] it was -9.85%; in test [4], -25.1%; in test [5] it was -20.7%; in test [6], -17.5%.
For `COc1ccc(N2C(=O)C3c4[nH]c5ccccc5c4C4CCC(C(C)(C)C)CC4C3C2=O)c(C)c1` (stereo unspecified), the growth inhibition was 11.9% in test [1]; 1.95% in test [2]; 14.7% in test [3]; 17.1% in test [4]; -2.45% in test [5]; 17.1% in test [6].
As for `Cc1ccc(S(=O)(=O)/N=C/C=P(c2ccccc2)(c2ccccc2)c2ccccc2)cc1`, the growth inhibition is 11.4% in test [1]; 7.45% in test [2]; -22.1% in test [3]; -19% in test [4]; -2.1% in test [5]; -3.65% in test [6].
For the compound `O=C(O)CSC(=S)c1ccccc1`, the growth inhibition in test [1] is 16.4%; in test [2], 19.8%; in test [3], 4%; in test [4] it was -5.7%; in test [5], -15.8%; in test [6], -12.9%.
Consider `SC(S)(Cc1ccccc1)Cc1ccccc1`, for which the growth inhibition in test [1] is -6.4%; in test [2], 2.2%; in test [3], 16.4%; in test [4], -9.65%; in test [5], 35.1%; in test [6] it was 1%.
As for `CC(C)(C)OC(=O)NC(Cc1ccc(OC(C)(C)C)cc1)C(=O)N[C@H]1CC[C@H](C(=O)O)C1` (stereo partly specified), the growth inhibition in test [1] was -6.6%; in test [2] it was -1.25%; in test [3], -8%; in test [4] it was -7.85%; in test [5], 11.2%; in test [6], 10%.
With `COC(=O)CC1(C(=O)OC)Nc2ccc(Cl)cc2C(=O)O1` (stereo unspecified), the growth inhibition in test [1] was -2.55%; in test [2], 1.85%; in test [3], 12.5%; in test [4], -19.6%; in test [5], -9.5%; in test [6] it was -11.8%.
Take `CCN(CC)c1ccc2cc(-c3nc4ccccc4s3)c(=O)oc2c1`: the growth inhibition was 12.4% in test [1]; -18.1% in test [2]; -9.5% in test [3]; -3.05% in test [4]; -11.5% in test [5]; 4.8% in test [6].
Consider `O=C(O)c1ccccc1Nc1ccccc1[N+](=O)[O-]`, for which the growth inhibition in test [1] was -4%; in test [2], 22.5%; in test [3], 17.2%; in test [4], 8.15%; in test [5], 27.1%; in test [6] it was 17.6%.
`CC(=O)OC1CC(OC(C)=O)C(OC(C)=O)CC1OC(C)=O` (stereo unspecified): the growth inhibition in test [1] is 7.95%; in test [2], -5.15%; in test [3], -9.45%; in test [4] it was -18.2%; in test [5], 1.05%; in test [6], 12.6%.
On to `COC(=O)c1ccc(Cl)cc1OCC(=O)Nc1ccccc1`, for which the growth inhibition in test [1] is -29.1%; in test [2] it was -0.55%; in test [3], -12.2%; in test [4], -27.7%; in test [5], -4.6%; in test [6] it was -3.65%.
In the case of `N#CSCC(=O)CCC(=O)O`, the growth inhibition in test [1] is -2.75%; in test [2], 0.7%; in test [3], -8.8%; in test [4] it was -15%; in test [5] it was 3.75%; in test [6], -1.1%.
As for `CC1=C(C(=O)Nc2ccccc2C)C(c2ccc(C3C(C(=O)Nc4ccccc4C)=C(C)NC(C)=C3C(=O)Nc3ccccc3C)cc2)C(C(=O)Nc2ccccc2C)=C(C)N1`, the growth inhibition in test [1] is 65.7%; in test [2], 65%; in test [3], 61.2%; in test [4], 47.8%; in test [5] it was 21.6%; in test [6], 84.6% (active).
Regarding `CCCCCCCC(=O)NCCCC(C)Nc1cc(OC)cc2cccnc12` (stereo unspecified), the growth inhibition was 39.7% in test [1]; 47% in test [2]; 19.4% in test [3]; 14.9% in test [4]; 22% in test [5]; 28.1% in test [6].
Take `Nc1ncnc2c1ncn2C1OC(COP(=O)(O)OP(=O)(O)OCC2OC([n+]3cccc(C=O)c3)C(O)C2O)C(O)C1O` (stereo unspecified): the growth inhibition was 10.6% in test [1]; 4.4% in test [2]; 6.85% in test [3]; -4.1% in test [4]; 0.6% in test [5]; 12.3% in test [6].
For `CC(C)C(=O)Oc1cc2c(=O)oc3c(OC(=O)C(C)C)c(OC(=O)C(C)C)cc4c(=O)oc(c1OC(=O)C(C)C)c2c34`, the growth inhibition in test [1] is 40.1%; in test [2], 12.6%; in test [3], 25.6%; in test [4] it was 13.7%; in test [5], 31.6%; in test [6] it was 48.5%.
`NC(=O)CCCCCCCCCCBr`: the growth inhibition was 15.6% in test [1]; 21.2% in test [2]; 8.85% in test [3]; 20.2% in test [4]; 22.8% in test [5]; 42.3% in test [6].
Regarding `C=C(S(=O)(=O)c1ccccc1)S(=O)(=O)c1ccccc1` (tested in a mixture with another compound), the growth inhibition in test [1] is 92.8% (active); in test [2], 97.3% (active); in test [3], 96.4% (active); in test [4], 98% (active); in test [5] it was 97.8% (active); in test [6], 94.9% (active).

Source of the values: PubChem BioAssay (NCI).
